Holding throughout (assay): yeast three-hybrid, YBZ-1, SC-Leu-His + 0.5 mM 3-AT, 4 days
Common to all, as to settings: tags: N-Gal4 AD-HA kept; label: inside an RPR1-promoter hybrid RNA with tandem MS2 sites; ssRNA

In one test the target is PUM1 PUF domain R8-RWH (Homo sapiens, UniProt Q14671 828-1176, N1122R;Y1123W;Q1126H). The procedure, abridged:
(§1)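 Pumilio-1 PUF domain libraries, randomized at the three base-contacting residues of each repeat, were co-expressed with matching RNA elements from a centromeric plasmid in strain YBZ-1, which carries a LexA–MS2 coat fusion and a HIS3 reporter. Transformants grew for four days on SC-Leu (input) or on SC-Leu-His + 0.5 mM 3-AT (selection), and the repeat regions were PCR-amplified and Illumina-sequenced. The interaction score is the log change in variant frequency from input to selection. That logarithm is base 2, with a pseudocount of 1 where a variant was absent.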

The next test has as its target PUM1 PUF domain R4-DHN (Homo sapiens, UniProt Q14671 828-1176, N971D;Q975N). The procedure, abridged: as §1
Another test addresses PUM1 PUF domain R5-WGF (Homo sapiens, UniProt Q14671 828-1176, C1007W;R1008G;Q1011F). The essentials: as §1
The next test addresses PUM1 PUF domain R5-DME (Homo sapiens, UniProt Q14671 828-1176, C1007D;R1008M;Q1011E). The essentials: as §1
The target of a further test is PUM1 PUF domain R5-GWL (Homo sapiens, UniProt Q14671 828-1176, C1007G;R1008W;Q1011L). The essentials:
as §1

In another test the target is T1, PUM1 PUF domain R6-WWA (Homo sapiens, UniProt Q14671 828-1176, N1043W;Y1044W;Q1047A).
T1 sequence: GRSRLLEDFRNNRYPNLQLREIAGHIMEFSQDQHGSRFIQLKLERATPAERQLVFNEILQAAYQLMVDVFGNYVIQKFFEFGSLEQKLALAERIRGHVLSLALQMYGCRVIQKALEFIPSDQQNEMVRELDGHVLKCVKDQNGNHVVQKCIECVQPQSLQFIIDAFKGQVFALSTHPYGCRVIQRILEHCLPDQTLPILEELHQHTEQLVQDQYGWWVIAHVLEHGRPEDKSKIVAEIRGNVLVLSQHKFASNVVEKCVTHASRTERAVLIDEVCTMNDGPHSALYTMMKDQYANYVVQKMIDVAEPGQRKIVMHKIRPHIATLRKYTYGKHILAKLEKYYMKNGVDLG
The procedure, abridged: as §1

A further test addresses T2, PUM1 PUF domain R6-LFT (Homo sapiens, UniProt Q14671 828-1176, N1043L;Y1044F;Q1047T).
T2 sequence: T1 sequence with W216L, W217F, A220T
The essentials: as §1

The target of another test is PUM1 PUF domain R7-LFD (Homo sapiens, UniProt Q14671 828-1176, S1079L;N1080F;E1083D). The procedure, abridged:
as §1

The target in another test is PUM1 PUF domain R5-QCR (Homo sapiens, UniProt Q14671 828-1176, C1007Q;R1008C;Q1011R). The essentials: as §1
For another test, the target named is PUM1 PUF domain R5-DHS (Homo sapiens, UniProt Q14671 828-1176, C1007D;R1008H;Q1011S). The essentials:
as §1

Another test has as its target PUM1 PUF domain R3-VYY (Homo sapiens, UniProt Q14671 828-1176, C935V;R936Y;Q939Y). The procedure, abridged:
as §1

A further test concerns the target PUM1 PUF domain R3-QPG (Homo sapiens, UniProt Q14671 828-1176, C935Q;R936P;Q939G). The procedure, abridged:
as §1

The target in a further test is PUM1 PUF domain R3-RIC (Homo sapiens, UniProt Q14671 828-1176, C935R;R936I;Q939C). The procedure, abridged:
as §1

A further test has as its target PUM1 PUF domain R5-DWM (Homo sapiens, UniProt Q14671 828-1176, C1007D;R1008W;Q1011M). The essentials:
as §1

The target in a further test is PUM1 PUF domain R4-CRV (Homo sapiens, UniProt Q14671 828-1176, N971C;H972R;Q975V). The procedure, abridged: as §1
A further test addresses PUM1 PUF domain R4-DYL (Homo sapiens, UniProt Q14671 828-1176, N971D;H972Y;Q975L). The essentials: as §1
Another test deals with PUM1 PUF domain R8-KFT (Homo sapiens, UniProt Q14671 828-1176, N1122K;Y1123F;Q1126T). The procedure, abridged:
as §1

Another test addresses T3, PUM1 PUF domain R6-FYA (Homo sapiens, UniProt Q14671 828-1176, N1043F;Q1047A).
T3 sequence: T1 sequence with W216F, W217Y
The procedure, abridged:
as §1

The next test deals with PUM1 PUF domain R3-GHH (Homo sapiens, UniProt Q14671 828-1176, C935G;R936H;Q939H). The essentials: as §1
The next test concerns the target PUM1 PUF domain R4-WGD (Homo sapiens, UniProt Q14671 828-1176, N971W;H972G;Q975D). The procedure, abridged: as §1

Changes are numbered by the printed parent chain.

Chain of PUM1 PUF domain R5-GWL (Q14671 828-1176 C1007G/R1008W/Q1011L): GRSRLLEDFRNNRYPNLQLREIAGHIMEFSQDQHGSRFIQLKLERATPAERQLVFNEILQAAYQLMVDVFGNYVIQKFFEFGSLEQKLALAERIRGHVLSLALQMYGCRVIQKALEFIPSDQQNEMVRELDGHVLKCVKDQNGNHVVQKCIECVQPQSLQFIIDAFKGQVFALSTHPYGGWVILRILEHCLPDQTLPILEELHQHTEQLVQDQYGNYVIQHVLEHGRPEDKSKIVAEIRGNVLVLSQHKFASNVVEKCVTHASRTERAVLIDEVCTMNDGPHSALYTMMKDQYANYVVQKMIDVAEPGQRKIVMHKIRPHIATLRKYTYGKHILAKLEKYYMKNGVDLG

Take “GGCUAGAACUAGUGGAUCCCCCGGCGCCCGGCGGCUCGAGCCCGGGUAAGCGUAAAUAGUCUGCAUGCCGCCGGGCGCCAUGCCUGCAGGUCGACUCUAGAAAACAUG”: the binding signal in the test with PUM1 PUF domain R8-RWH was 5.97 log2 enrichment (interaction score).
Consider “GGCUAGAACUAGUGGAUCCCCCGGCGCCCGGCGGCUCGAGCCCGGGUAAGUGUACAUAGUCUGCAUGCCGCCGGGCGCCAUGCCUGCAGGUCGACUCUAGAAAACAUG”, for which the binding signal in the test with PUM1 PUF domain R4-DHN is 2.6 log2 enrichment (interaction score).
Turning to “GGCUAGAACUAGUGGAUCCCCCGGCGCCCGGCGGCUCGAGCCCGGGUAAGUGUGAAUAGUCUGCAUGCCGCCGGGCGCCAUGCCUGCAGGUCGACUCUAGAAAACAUG”, the figures for the binding signal with PUM1 PUF domain R5-WGF, with PUM1 PUF domain R5-DME and with PUM1 PUF domain R5-GWL were 4.79 log2 enrichment (interaction score), 2.8 log2 enrichment (interaction score) and 3.27 log2 enrichment (interaction score), respectively.
On to “GGCUAGAACUAGUGGAUCCCCCGGCGCCCGGCGGCUCGAGCCCGGGUAAGUGAAAAUAGUCUGCAUGCCGCCGGGCGCCAUGCCUGCAGGUCGACUCUAGAAAACAUG”, for which the binding signal was 2.47 log2 enrichment (interaction score) with PUM1 PUF domain R6-WWA and 6.33 log2 enrichment (interaction score) with PUM1 PUF domain R6-LFT.
For “GGCUAGAACUAGUGGAUCCCCCGGCGCCCGGCGGCUCGAGCCCGGGUAAGUUUAAAUAGUCUGCAUGCCGCCGGGCGCCAUGCCUGCAGGUCGACUCUAGAAAACAUG”, the binding signal with PUM1 PUF domain R7-LFD is 2.92 log2 enrichment (interaction score).
Take “GGCUAGAACUAGUGGAUCCCCCGGCGCCCGGCGGCUCGAGCCCGGGUAAGUGUUAAUAGUCUGCAUGCCGCCGGGCGCCAUGCCUGCAGGUCGACUCUAGAAAACAUG”: the figures for the binding signal with PUM1 PUF domain R5-QCR, with PUM1 PUF domain R5-DHS and in the test with PUM1 PUF domain R5-GWL were 3.91 log2 enrichment (interaction score), 4.63 log2 enrichment (interaction score) and 3.36 log2 enrichment (interaction score), respectively.
Consider “GGCUAGAACUAGUGGAUCCCCCGGCGCCCGGCGGCUCGAGCCCGGGUAAGUGUAAUUAGUCUGCAUGCCGCCGGGCGCCAUGCCUGCAGGUCGACUCUAGAAAACAUG”, for which the binding signal was 5.47 log2 enrichment (interaction score) with PUM1 PUF domain R3-VYY, 3.7 log2 enrichment (interaction score) with PUM1 PUF domain R3-QPG and 3.78 log2 enrichment (interaction score) with PUM1 PUF domain R3-RIC.
As to “GGCUAGAACUAGUGGAUCCCCCGGCGCCCGGCGGCUCGAGCCCGGGUAAGUGUAAAUAGUCUGCAUGCCGCCGGGCGCCAUGCCUGCAGGUCGACUCUAGAAAACAUG”, the binding signal was 4.79 log2 enrichment (interaction score) with PUM1 PUF domain R6-WWA; 2.57 log2 enrichment (interaction score) in the test with PUM1 PUF domain R5-DWM; 4.7 log2 enrichment (interaction score) with PUM1 PUF domain R8-RWH; 2.54 log2 enrichment (interaction score) with PUM1 PUF domain R4-CRV; 6.7 log2 enrichment (interaction score) with PUM1 PUF domain R4-DYL; 4.46 log2 enrichment (interaction score) in the test with PUM1 PUF domain R8-KFT. The binding signal was 4.17 log2 enrichment (interaction score) in the test with PUM1 PUF domain R6-FYA, 3.86 log2 enrichment (interaction score) with PUM1 PUF domain R3-GHH and 2.66 log2 enrichment (interaction score) with PUM1 PUF domain R5-GWL.
“GGCUAGAACUAGUGGAUCCCCCGGCGCCCGGCGGCUCGAGCCCGGGUAAGUGUAUAUAGUCUGCAUGCCGCCGGGCGCCAUGCCUGCAGGUCGACUCUAGAAAACAUG”: the results for the binding signal in the test with PUM1 PUF domain R4-DHN and with PUM1 PUF domain R4-WGD were 4.74 log2 enrichment (interaction score) and 4.21 log2 enrichment (interaction score), respectively.
In the case of “GGCUAGAACUAGUGGAUCCCCCGGCGCCCGGCGGCUCGAGCCCGGGUAAGUGUCAAUAGUCUGCAUGCCGCCGGGCGCCAUGCCUGCAGGUCGACUCUAGAAAACAUG”, the binding signal in the test with PUM1 PUF domain R5-QCR is 4.97 log2 enrichment (interaction score).

(Values after article PMC8384837, “Expanding the binding specificity for RNA recognition by a PUF domain”.)
